# MITF inh: blocks human microphthalmia-associated transcription factor; O75030; AlphaScreen MITF homodimerization, bead proximity signal; inhibition, % at 2.6 µM; 650,000 tested, 0.91% active; AID 1259374; in the data active = inhibition above about 50%;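 also: 0% = vehicle wells with protein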
# FBW7 act: human FBW7 E3 ligase activation, primary screen | Q969H0 | AID 1259310 | normalized activity (activation), % at 26.1 µM | AlphaScreen FBW7–phospho-cyclin E peptide binding, activator screen | 650,000 tested, 0.13% active; in the data active = normalized activity above about 1.9%;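 also: purified mutant Fbw7 with reduced substrate affinity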
# TEAD-YAP block: TEAD-YAP interaction inhibition; inhibition, % at 9.12 µM; AID 1259422; HEK-TIYL cells, TEAD-Gal4/YAP UAS-luciferase luminescence; 640,000 tested, 1.4% active; in the data active = inhibition above about 32%;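 also: 0% = median of test compound wells and 100% = reference inhibitor wells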
# GPR151 ag: human GPR151 activation | Q8TDV0 | PathHunter beta-arrestin GPR151 cells, luminescence | activation, % at 11.2 µM | 650,000 tested, 1% active | AID 1508602; in the data active = activation above about 4.9%;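 also: 0% = median of compound wells and 100% = cells with positive control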
# Target sequence (Q8TDV0 whole entry, looked up): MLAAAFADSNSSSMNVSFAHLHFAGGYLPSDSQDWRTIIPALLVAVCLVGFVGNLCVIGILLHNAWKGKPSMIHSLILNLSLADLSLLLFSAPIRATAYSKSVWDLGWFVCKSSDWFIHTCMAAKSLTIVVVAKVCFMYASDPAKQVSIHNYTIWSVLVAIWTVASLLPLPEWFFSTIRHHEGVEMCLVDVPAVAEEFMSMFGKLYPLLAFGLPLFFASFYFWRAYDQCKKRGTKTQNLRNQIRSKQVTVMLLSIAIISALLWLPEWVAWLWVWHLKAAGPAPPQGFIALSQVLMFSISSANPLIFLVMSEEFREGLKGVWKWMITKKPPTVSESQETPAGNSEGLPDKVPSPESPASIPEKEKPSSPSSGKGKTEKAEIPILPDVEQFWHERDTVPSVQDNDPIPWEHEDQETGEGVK
# MITF confirm: confirmation of human MITF inhibitors | shares compounds with MITF inh | AlphaScreen MITF homodimerization, biotin/His-MITF beads | inhibition, % at 2.6 µM | 4,700 tested, 16% active;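 active = inhibition above a cutoff derived from the DMSO control wells, cut at about 28% in these data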;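 also: 0% = MITF dimer wells with DMSO only; inhibitors lower the bead chemiluminescence by keeping MITF from dimerizing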
# AS interf DR: counter-screen: compounds optically interfering with AlphaScreen | shares compounds with MITF inh | AlphaScreen optical interference counterscreen, cell-free | IC50, µM | 480 tested, 6% active; call rule not given here
# AlphaScreen intf2: optically interferes with AlphaScreen signal. AID 1259376. 4,700 tested, 7.6% active. shares compounds with MITF inh. inhibition, % at 2.6 µM. LysRS AlphaScreen counterscreen, signal interference, triplicate;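 active = inhibition above a cutoff derived from the DMSO control wells, cut at about 30% in these data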
# * = called active by the depositor; / = no result given. Hits are enriched below; roughly 3.4% of the tested compounds scored in any of these assays.
SMILES,MITF inh,FBW7 act,TEAD-YAP block,GPR151 ag,MITF confirm,AlphaScreen intf2,others
Brc1cccc(OCCn2ccnc2)c1,52*,0,9,-1,-2,7,
COC(=O)c1ccc(Oc2c(C(F)(F)F)oc3cc(O)ccc3c2=O)cc1,4,0,-2,0,/,/,
C=CC1=C(C)C2=Cc3c(C=C)c(C)c4[n]3[Sn+2][n]3c(c(C)c(CCC(=O)O)c3=CC3=NC(=C4)C(C)=C3CCC(=O)O)=CC1=N2,55*,0,/,0,62*,-17,AS interf DR=>6.5
COc1ccccc1Cn1c(SCC(=O)c2ccccc2)nc2ccc(Br)cc2c1=O,14,0,3,1,/,/,
COCCCNCCCOc1ccc(OCc2ccccc2)cc1,54*,0,-11,0,6,16,
CC(=O)Nc1ccnn1C1CCN(Cc2cccc(OC3CCCC3)c2)CC1,56*,0,4,-2,3,15,
CSc1ccccc1N=Cc1nc(-c2ccco2)oc1O,27,0,2,3,/,/,
COC(=O)c1ccc2nc(C)cc(Nc3ccc(C(=O)O)cc3)c2c1,18,0,11,1,/,/,
COc1ccc(S(=O)(=O)Oc2ccc(C=C3C(=O)NC(=O)NC3=O)cc2OC)cc1,7,0,53*,0,/,/,
O=C(O)c1cc(-c2ccco2)nc2ccccc12,55*,0,11,4,57*,18,AS interf DR=>7.6
O=C(c1cccc(F)c1)N1CCN(Cc2cccc(F)c2)CC1,57*,0,-6,-1,6,16,
Cc1cc(OCCCCN2CCN(C)CC2)ccc1[N+](=O)[O-],56*,0,-7,-1,7,3,
COC(F)(C(=O)Oc1cc([N+](=O)[O-])cc2cccnc12)C(F)(F)F (stereo unspecified),95*,-1,43*,0,99*,101*,
COc1ccc(CN2CCN(C(=O)c3ccccc3F)CC2)cc1Br,54*,0,-3,0,27,-10,
O=C(C1CCCN(Cc2ccc(Br)cc2)C1)N1CCCCC1 (stereo unspecified),60*,0,12,0,7,-3,
CCOc1ccc(O)c(/C=N/NC(=O)/C(=C\c2cccs2)NC(=O)c2ccccc2)c1,-1,0,8,0,/,/,
O=[N+]([O-])c1ccccc1CN1CCN(Cc2ccc3c(c2)OCO3)CC1,59*,0,-10,0,19,36*,
CCn1c(O)c(N=NC(=O)c2ccc(C)nc2)c2ccccc21,11,0,3,2,/,/,
CCOc1ccccc1-n1c(=S)sc2c(=O)n(-c3ccc(F)cc3)c(=S)[nH]c21,4,0,3,-1,/,/,
CCOc1ccccc1OCCCNCCO,58*,0,11,0,13,14,
CCOC(=O)c1c2c(n(C)c1CNC(C)C)C(=O)C(=O)c1ccc(Br)cc1-2,6,0,13,-1,/,/,
CC(=O)c1cccc(NC(=O)Cc2noc3ccccc23)c1,1,2,-19,-1,/,/,
O=C(c1ccc(-c2ccccc2)cc1)N1CCN(Cc2cccnc2)CC1,68*,0,-10,1,19,15,
COC(=O)c1cc(S(=O)(=O)NCCCN(C)Cc2ccccc2)c[nH]1,56*,1,3,0,13,5,
CC1CN(CCOc2cccc3ccccc23)CC(C)O1 (stereo unspecified),58*,0,0,-1,10,6,
SMILES,MITF inh,FBW7 act,TEAD-YAP block,GPR151 ag,MITF confirm,AlphaScreen intf2,others
CCOc1cc(C=O)ccc1OCCCCN1CCN(CC)CC1,71*,0,10,2,9,10,
COc1ccc(C2Nc3ccccc3NC3=C2C(=O)CC(c2ccccc2)C3)cc1OC (stereo unspecified),57*,0,3,1,13,14,
OCCN(CCO)c1ncnc2sc3c(c12)CCCC3,68*,0,-1,0,8,15,
CCOc1cccc(NC(=O)/C(C#N)=C/c2ccccc2)c1,0,0,-13,1,/,/,
CC1CCCN(C(=O)C2CCN(Cc3cccc(Br)c3)CC2)C1 (stereo unspecified),62*,1,6,0,-7,-2,
CC(=O)c1ccc(-n2c(-c3cc(-c4ccco4)[nH]n3)n[nH]c2=S)cc1,61*,0,-8,1,22,37*,
CN(Cc1ccccc1)S(=O)(=O)c1cc(Br)cnc1N,4,0,-2,0,/,/,
CCOC(=O)C1CCCN(C(=O)CSc2ccsc2[N+](=O)[O-])C1 (stereo unspecified),4,0,0,0,/,/,
CC(=O)N(Cc1cccnc1)Cc1cc2ccccc2[nH]c1=O,-15,0,-2,0,/,/,
O=C(CCl)N(CC1CCCO1)C1CCS(=O)(=O)C1 (stereo unspecified),-16,0,6,-1,/,/,
CCN(C1=C(Cl)C(=O)N(c2ccccc2)C1=O)c1ccccc1,7,0,6,0,/,/,
Cc1cccc(N2CCN(C(=O)/C=C\C(=O)O)CC2)c1C,69*,0,0,-2,54*,10,AS interf DR=>6.5
Cc1cc(C)cc(-n2cnc3cc(C(=O)NCc4ccc5c(c4)OCO5)ccc32)c1,-16,0,-3,-1,/,/,
COCCN(C(=S)Nc1cc(F)cc(F)c1)C1CCN(C(C)=O)CC1,-4,0,0,0,/,/,
CC(C)C(NC(=O)Cc1ccccc1)C(C)C,12,1,-6,0,/,/,
O=C(CSc1cccc[n+]1[O-])Nc1ccccc1,-9,0,-10,1,/,/,
Cc1cc(OCCCN2CCN(C)CC2)ccc1C(C)C,56*,0,2,2,-3,4,
CCOC(=O)c1ccc(-c2ccc(/C=C3/C(=O)NC(=O)N(Cc4ccco4)C3=O)o2)cc1,34,0,-61,-1,/,/,
N#CC(C#N)C(C#N)(C#N)C1CCCCC1=O (stereo unspecified),21,-1,12,1,/,/,
CCc1ccc(CNCc2c(C(=O)O)c(C)n(Cc3ccc(C)cc3)c2C)cc1,11,0,11,2,/,/,
COc1ccc(C(=O)NC2CCCCC2)cc1S(=O)(=O)N1CCC(C)CC1,67*,0,0,0,10,13,
O=Cc1cccc(OCCCn2cnc3ccccc32)c1,66*,0,14,2,26,10,

# From PubChem BioAssay
